# Reference: PubChem BioAssay (NCI)
# This is part of a sample that, as a whole, favours compounds with a hit. Of some 83,000 tested, about 20% had one in any assay.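 Results are percent growth after 48 hours of single-concentration exposure. 100 means growth as in untreated cells, lower positive values show inhibition; negative values down to -100 show cell death.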 Values without a mark were called inactive. Active and inactive are the calls of the source. How the source made its calls: active means growth percent below 10; inactive means the rest.
# Legend:
# Assay in all cases: NCI-60 one-dose screen, 48 h (100 = growth as untreated, 0 = no growth, -100 = all killed)
# Conditions in all cases: 10 µM unless noted
# DU-145 prostate = tested on: DU-145 prostate
# K-562 leukemia = tested on: K-562 leukemia
# MALME-3M melanoma = tested on: MALME-3M melanoma
# MDA-MB-231 breast = tested on: MDA-MB-231 breast
# RXF 393 renal = tested on: RXF 393 renal
# SF-268 CNS = tested on: SF-268 CNS
# SF-295 CNS = tested on: SF-295 CNS
# SF-539 CNS = tested on: SF-539 CNS
# UACC-257 melanoma = tested on: UACC-257 melanoma
# M14 melanoma = tested on: M14 melanoma
# HCT-15 colon = tested on: HCT-15 colon
# HT29 colon = tested on: HT29 colon
# SNB-75 CNS = tested on: SNB-75 CNS
# SNB-19 CNS = tested on: SNB-19 CNS
# U251 CNS = tested on: U251 CNS
# PC-3 prostate = tested on: PC-3 prostate
# SK-MEL-5 melanoma = tested on: SK-MEL-5 melanoma
# UACC-62 melanoma = tested on: UACC-62 melanoma
# SK-MEL-28 melanoma = tested on: SK-MEL-28 melanoma
# LOX IMVI melanoma = tested on: LOX IMVI melanoma
SMILES,growth (DU-145 prostate),growth (K-562 leukemia),growth (MALME-3M melanoma),growth (MDA-MB-231 breast),growth (RXF 393 renal),growth (SF-268 CNS),growth (SF-295 CNS),growth (SF-539 CNS),growth (UACC-257 melanoma),growth (M14 melanoma),growth (HCT-15 colon),growth (HT29 colon),growth (SNB-75 CNS),growth (SNB-19 CNS) [%],growth (U251 CNS),growth (PC-3 prostate),growth (SK-MEL-5 melanoma),growth (UACC-62 melanoma),growth (SK-MEL-28 melanoma),growth (LOX IMVI melanoma)
COc1ccc(NC(=O)c2ccc(Nc3ncnc4[nH]c(C)c(C)c34)cc2)cc1,107%,105%,114%,104%,105%,91.4%,96.6%,97.5%,101%,110%,103%,103%,93.5%,105,101%,109%,98.6%,99.6%,102%,
N#CC1(C#N)C2=C(CCCC2)NC(c2c(F)cccc2Cl)C1(C#N)C#N (configuration not stated),89.7%,25.8%,74.7%,87.5%,78.2%,89.9%,81.3%,50.1%,75.2%,49.5%,66.9%,17.3%,51.1%,69.2,60.7%,72.1%,63.9%,40.8%,65.8%,
N#Cc1c(NC(=O)c2cccs2)[n+]([O-])c2cc(C(F)(F)F)ccc2[n+]1[O-],114%,87.7%,132%,96.8%,109%,105%,97.9%,101%,91.4%,116%,117%,107%,92.6%,106,104%,65.1%,58%,96.8%,120%,
CCCn1c(N)c(C(N)=O)sc1=S,117%,119%,105%,99.8%,125%,97.2%,115%,109%,109%,103%,90.6%,106%,82.9%,97.2,97.4%,96%,111%,97.9%,105%,
COc1cc(/C=N/Nc2nc(-c3ccc(F)cc3)c(C#N)c(N3CCOCC3)n2)ccc1O,96.3%,85.3%,122%,99.8%,-0.23% (active),99.8%,106%,93.7%,102%,114%,99.9%,96%,84%,92.9,97.6%,96.4%,102%,99%,99.9%,
C=C1C(=O)O[C@H]2[C@H]1CC/C(COC(=O)CCCCC(=O)OC/C1=C/CC[C@@]3(C)O[C@H]3[C@H]3OC(=O)C(=C)[C@@H]3CC1)=C\CC[C@@]1(C)O[C@@H]21,56.2%,9% (active),25.5%,29.5%,-44.1% (active),82.2%,101%,46.5%,81.9%,47.8%,18.1%,40.1%,79.2%,,81.4%,68.6%,77.9%,48.3%,76.8%,52.2%
CCOC(=O)c1c(C(F)(F)F)n([O-])c2ccc(Cl)cc2[n+]1=O,-95.7% (active),-57.7% (active),-84.5% (active),-39.1% (active),-60.6% (active),-49.5% (active),-86% (active),-96.1% (active),-70.6% (active),-21.6% (active),-60.2% (active),-43.2% (active),-52.2% (active),32.4,-87.7% (active),-85.7% (active),-93.2% (active),-18.1% (active),-32.8% (active),
NS(=O)(=O)c1ccc(N2Cc3cc(Cl)ccc3OC3=C2C(=O)N(CC2CCCCC2)C3=O)cc1,-94% (active),-38% (active),-77% (active),-74.5% (active),-89.7% (active),-83.9% (active),-19.3% (active),-99.4% (active),-79% (active),-67.7% (active),-79.2% (active),-67.4% (active),-98.4% (active),,-91.3% (active),-61.9% (active),-94.4% (active),-76.1% (active),-93.1% (active),-86.2% (active)
